Assay in all cases: DAPPL (digital affinity profiling via proximity ligation, sequencing); 10 mM Tris-HCl pH 7.5, 50 mM NaCl, 1 mM DTT, 4% glycerol, room temperature, 30 min; GST-TFs on glutathione beads, 16-mer random dsDNA library, 0.1% formaldehyde crosslink after washing; high values mean tight binding
The target in test [1] is T1, FEV (Homo sapiens, UniProt Q99581 1-238).
T1 sequence: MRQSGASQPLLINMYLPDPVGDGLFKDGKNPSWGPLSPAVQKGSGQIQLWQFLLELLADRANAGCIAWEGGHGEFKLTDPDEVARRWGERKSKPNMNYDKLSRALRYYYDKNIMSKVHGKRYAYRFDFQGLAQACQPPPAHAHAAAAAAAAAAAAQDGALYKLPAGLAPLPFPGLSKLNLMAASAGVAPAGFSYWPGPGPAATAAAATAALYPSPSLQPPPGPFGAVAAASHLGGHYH
The conditions noted are these: protein: recombinant; tags: N-terminal GST; dsDNA, one strand shown. Put shortly:
(§1)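 A tag-only sample was pooled with DNA-barcoded human transcription factors that had been expressed in yeast as GST fusions and captured on glutathione beads. The pools were incubated for 30 min at room temperature with 200 nmole of a random double-stranded 16-mer DNA library in Tris/NaCl/DTT/glycerol buffer, then washed, crosslinked with 0.1% formaldehyde, proximity-ligated (BsaI/T4 ligase, 1 h, 37 °C), PCR-amplified and sequenced on an Illumina NextSeq500. Binding signal is each hexamer's read frequency for a factor divided by its frequency for the tag-only sample.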

Test [2] has as its target ETV5 (Homo sapiens, UniProt P41161 1-510). The conditions noted are these: protein: recombinant; tags: N-terminal GST; dsDNA, one strand shown. Put shortly:
as §1

The target in test [3] is HSF1 (Homo sapiens, UniProt Q00613 1-529). The note with it: protein: recombinant; tags: N-terminal GST; chain copies: 3; dsDNA, one strand shown. Put shortly: as §1
Sequence of HSF1 (Q00613 whole entry): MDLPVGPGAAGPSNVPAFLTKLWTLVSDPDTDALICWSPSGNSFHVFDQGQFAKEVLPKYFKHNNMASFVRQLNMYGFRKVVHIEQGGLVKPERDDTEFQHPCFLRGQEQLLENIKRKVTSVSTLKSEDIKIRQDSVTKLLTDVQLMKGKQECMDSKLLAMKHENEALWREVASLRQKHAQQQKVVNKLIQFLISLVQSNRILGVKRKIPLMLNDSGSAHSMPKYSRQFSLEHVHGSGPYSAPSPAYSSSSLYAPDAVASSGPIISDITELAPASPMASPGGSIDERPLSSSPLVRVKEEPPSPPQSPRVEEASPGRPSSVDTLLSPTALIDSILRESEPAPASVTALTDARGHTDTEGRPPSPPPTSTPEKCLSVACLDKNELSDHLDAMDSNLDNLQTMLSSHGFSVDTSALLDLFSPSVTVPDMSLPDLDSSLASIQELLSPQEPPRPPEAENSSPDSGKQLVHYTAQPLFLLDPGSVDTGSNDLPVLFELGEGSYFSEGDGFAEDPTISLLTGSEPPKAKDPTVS
Test [4] addresses T2, SPIC (Homo sapiens, UniProt Q8N5J4 1-248).
T2 sequence: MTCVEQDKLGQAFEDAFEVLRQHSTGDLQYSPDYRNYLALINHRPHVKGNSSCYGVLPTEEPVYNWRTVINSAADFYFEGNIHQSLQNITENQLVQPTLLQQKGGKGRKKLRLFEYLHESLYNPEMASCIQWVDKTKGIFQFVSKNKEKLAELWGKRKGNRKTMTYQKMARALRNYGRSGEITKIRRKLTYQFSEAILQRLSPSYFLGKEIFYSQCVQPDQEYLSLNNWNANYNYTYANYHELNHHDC
The conditions noted are these: protein: recombinant; tags: N-terminal GST; dsDNA, one strand shown. Put shortly:
as §1

Test [5] deals with ELF4 (Homo sapiens, UniProt Q99607 1-663). The note with it: protein: recombinant; tags: N-terminal GST; dsDNA, one strand shown. Put shortly: as §1
Sequence of ELF4 (Q99607 whole entry): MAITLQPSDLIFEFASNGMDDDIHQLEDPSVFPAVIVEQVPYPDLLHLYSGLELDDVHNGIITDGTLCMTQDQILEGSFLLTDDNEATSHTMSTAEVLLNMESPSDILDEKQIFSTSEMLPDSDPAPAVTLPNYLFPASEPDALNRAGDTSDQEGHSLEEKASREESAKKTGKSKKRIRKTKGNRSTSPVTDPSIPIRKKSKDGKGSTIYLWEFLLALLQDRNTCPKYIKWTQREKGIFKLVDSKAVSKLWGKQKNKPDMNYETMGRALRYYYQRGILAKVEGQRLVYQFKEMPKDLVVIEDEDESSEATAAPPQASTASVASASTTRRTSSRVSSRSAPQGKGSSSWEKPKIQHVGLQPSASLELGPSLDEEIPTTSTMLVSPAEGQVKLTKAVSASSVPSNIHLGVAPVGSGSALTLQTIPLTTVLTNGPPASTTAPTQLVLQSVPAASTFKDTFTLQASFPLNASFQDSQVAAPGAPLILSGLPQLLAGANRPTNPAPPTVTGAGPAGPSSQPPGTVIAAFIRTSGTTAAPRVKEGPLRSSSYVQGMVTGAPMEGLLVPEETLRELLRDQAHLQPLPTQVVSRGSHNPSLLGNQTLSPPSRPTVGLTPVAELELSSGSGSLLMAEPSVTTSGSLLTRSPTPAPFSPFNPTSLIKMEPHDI
The target in test [6] is T3, ELK4 (Homo sapiens, UniProt P28324-2 1-405).
T3 sequence: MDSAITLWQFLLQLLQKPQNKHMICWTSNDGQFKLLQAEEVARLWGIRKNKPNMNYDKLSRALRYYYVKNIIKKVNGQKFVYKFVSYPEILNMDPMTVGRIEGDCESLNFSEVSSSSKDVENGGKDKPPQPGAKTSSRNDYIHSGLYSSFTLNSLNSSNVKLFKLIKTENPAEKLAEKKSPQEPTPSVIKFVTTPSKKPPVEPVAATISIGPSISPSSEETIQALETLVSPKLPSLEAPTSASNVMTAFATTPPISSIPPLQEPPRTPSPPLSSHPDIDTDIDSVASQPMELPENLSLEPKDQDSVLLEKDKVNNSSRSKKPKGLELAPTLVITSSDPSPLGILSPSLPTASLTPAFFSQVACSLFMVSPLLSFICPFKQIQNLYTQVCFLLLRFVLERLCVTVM
The conditions noted are these: protein: recombinant; tags: N-terminal GST; dsDNA, one strand shown. Put shortly:
as §1

Test [7] has as its target T4, ETV2 (Homo sapiens, UniProt O00321 1-342).
T4 sequence: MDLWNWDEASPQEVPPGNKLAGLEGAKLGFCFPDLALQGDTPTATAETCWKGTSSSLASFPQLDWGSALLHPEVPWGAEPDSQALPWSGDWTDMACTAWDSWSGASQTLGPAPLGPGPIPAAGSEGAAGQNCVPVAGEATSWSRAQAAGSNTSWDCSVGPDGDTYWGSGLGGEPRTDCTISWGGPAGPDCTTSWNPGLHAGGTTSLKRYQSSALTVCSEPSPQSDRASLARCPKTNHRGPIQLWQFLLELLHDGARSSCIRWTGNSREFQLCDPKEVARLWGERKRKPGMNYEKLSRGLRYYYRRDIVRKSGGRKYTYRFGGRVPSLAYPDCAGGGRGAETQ
The conditions noted are these: protein: recombinant; tags: N-terminal GST; dsDNA, one strand shown. Put shortly:
as §1

Test [8] has as its target T5, ELF3 (Homo sapiens, UniProt P78545 1-371).
T5 sequence: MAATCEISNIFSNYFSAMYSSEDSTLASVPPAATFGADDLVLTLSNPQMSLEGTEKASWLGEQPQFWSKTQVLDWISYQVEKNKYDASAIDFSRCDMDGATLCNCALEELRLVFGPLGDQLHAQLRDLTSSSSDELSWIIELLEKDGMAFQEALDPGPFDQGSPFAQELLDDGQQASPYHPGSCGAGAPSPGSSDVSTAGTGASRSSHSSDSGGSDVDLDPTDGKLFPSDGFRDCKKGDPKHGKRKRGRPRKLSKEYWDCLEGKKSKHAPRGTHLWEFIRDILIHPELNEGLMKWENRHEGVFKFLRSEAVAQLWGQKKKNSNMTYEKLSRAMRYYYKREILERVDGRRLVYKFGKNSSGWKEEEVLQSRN
The conditions noted are these: protein: recombinant; tags: N-terminal GST; dsDNA, one strand shown. Put shortly:
as §1

The target of test [9] is CRX (Homo sapiens, UniProt O43186 1-299). The note with it: protein: recombinant; tags: N-terminal GST; dsDNA, one strand shown. Put shortly: as §1
Sequence of CRX (O43186 whole entry): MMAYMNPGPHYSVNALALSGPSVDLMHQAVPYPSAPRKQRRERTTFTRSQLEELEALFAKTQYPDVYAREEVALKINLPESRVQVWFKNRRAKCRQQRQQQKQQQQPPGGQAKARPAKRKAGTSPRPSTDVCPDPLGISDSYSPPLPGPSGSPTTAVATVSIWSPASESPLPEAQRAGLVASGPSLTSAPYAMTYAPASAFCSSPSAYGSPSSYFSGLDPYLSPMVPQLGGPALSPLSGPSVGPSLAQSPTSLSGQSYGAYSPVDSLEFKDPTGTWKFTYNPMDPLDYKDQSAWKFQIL
Test [10] has as its target ETV1 (Homo sapiens, UniProt P50549 1-477). The note with it: protein: recombinant; tags: N-terminal GST; dsDNA, one strand shown. Put shortly:
as §1

For test [11], the target named is T6, ERF (Homo sapiens, UniProt P50548 1-548).
T6 sequence: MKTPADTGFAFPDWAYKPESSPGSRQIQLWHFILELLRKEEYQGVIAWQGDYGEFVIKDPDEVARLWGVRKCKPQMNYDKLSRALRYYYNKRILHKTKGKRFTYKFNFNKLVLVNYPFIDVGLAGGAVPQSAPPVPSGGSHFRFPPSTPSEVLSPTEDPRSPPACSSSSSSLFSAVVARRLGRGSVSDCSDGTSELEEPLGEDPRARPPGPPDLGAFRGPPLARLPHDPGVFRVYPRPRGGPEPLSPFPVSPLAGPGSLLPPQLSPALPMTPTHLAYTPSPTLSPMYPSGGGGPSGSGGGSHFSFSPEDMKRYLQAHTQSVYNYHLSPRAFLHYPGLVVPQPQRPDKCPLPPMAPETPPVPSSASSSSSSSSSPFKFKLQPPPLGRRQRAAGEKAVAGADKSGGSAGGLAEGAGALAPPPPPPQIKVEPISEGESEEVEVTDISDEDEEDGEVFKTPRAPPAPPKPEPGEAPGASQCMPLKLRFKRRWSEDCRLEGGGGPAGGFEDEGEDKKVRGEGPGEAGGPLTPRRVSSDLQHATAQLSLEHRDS
The note with it: protein: recombinant; tags: N-terminal GST; dsDNA, one strand shown. Put shortly:
as §1

In test [12] the target is T7, ETV3L (Homo sapiens, UniProt Q6ZN32 1-361).
T7 sequence: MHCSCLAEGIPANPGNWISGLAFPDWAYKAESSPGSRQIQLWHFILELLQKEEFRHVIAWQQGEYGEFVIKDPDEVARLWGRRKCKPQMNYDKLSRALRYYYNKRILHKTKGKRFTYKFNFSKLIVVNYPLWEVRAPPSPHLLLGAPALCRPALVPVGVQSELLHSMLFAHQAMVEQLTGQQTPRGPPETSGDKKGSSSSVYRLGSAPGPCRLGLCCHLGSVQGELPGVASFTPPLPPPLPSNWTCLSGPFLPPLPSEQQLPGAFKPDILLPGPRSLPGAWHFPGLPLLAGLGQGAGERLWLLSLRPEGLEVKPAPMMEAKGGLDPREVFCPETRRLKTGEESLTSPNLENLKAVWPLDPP
The conditions noted are these: protein: recombinant; tags: N-terminal GST; dsDNA, one strand shown. Put shortly:
as §1

Test [13] has as its target T8, ETS2 (Homo sapiens, UniProt P15036 1-469).
T8 sequence: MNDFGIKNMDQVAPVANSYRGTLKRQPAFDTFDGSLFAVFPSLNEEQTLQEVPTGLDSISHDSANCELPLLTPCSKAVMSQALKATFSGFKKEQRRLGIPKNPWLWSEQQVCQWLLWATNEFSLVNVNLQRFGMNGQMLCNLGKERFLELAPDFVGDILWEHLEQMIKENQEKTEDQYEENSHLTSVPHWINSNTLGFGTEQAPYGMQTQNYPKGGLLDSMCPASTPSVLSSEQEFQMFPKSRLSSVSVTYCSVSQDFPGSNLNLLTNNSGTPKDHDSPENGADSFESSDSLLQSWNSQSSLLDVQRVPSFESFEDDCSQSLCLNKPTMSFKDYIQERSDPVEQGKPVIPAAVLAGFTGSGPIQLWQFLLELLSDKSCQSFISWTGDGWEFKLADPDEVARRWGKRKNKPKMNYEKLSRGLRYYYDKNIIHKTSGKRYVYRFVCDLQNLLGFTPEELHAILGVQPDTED
The conditions noted are these: protein: recombinant; tags: N-terminal GST; dsDNA, one strand shown. Put shortly: as §1

Test [14] deals with T9, SPDEF (Homo sapiens, UniProt O95238 1-335).
T9 sequence: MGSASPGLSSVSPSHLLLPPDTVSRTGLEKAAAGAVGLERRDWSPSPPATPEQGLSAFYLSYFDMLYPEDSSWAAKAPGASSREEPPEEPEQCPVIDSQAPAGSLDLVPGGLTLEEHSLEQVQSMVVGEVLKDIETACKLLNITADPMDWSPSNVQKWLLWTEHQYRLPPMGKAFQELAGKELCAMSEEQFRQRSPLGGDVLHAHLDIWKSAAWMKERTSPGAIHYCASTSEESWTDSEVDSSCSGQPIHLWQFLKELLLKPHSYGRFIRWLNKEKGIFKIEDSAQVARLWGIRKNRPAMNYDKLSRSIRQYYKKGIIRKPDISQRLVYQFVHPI
The conditions noted are these: protein: recombinant; tags: N-terminal GST; dsDNA, one strand shown. Put shortly: as §1

The target in test [15] is T10, ETV7 (Homo sapiens, UniProt Q9Y603 1-341).
T10 sequence: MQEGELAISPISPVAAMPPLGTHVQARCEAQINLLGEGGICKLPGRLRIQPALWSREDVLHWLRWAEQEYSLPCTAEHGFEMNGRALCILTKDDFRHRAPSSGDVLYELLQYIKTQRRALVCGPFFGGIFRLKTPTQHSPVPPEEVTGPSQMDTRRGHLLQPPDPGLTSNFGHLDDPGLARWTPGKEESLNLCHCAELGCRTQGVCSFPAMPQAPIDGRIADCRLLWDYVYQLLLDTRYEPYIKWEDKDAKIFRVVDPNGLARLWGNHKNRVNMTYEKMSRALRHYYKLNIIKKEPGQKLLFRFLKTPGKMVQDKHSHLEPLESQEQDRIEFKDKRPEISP
The conditions noted are these: protein: recombinant; tags: N-terminal GST; dsDNA, one strand shown. Put shortly:
as §1

The target of test [16] is T11, ELF5 (Homo sapiens, UniProt Q9UKW6-2 1-255).
T11 sequence: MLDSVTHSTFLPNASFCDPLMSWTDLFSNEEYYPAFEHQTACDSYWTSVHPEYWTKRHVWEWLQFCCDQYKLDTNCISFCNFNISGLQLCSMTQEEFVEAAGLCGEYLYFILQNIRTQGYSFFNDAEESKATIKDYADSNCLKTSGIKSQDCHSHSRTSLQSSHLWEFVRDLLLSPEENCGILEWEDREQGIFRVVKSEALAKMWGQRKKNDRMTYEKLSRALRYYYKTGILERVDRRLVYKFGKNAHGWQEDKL
The note with it: protein: recombinant; tags: N-terminal GST; dsDNA, one strand shown. Put shortly: as §1

Test [17] addresses T12, ETV3 (Homo sapiens, UniProt P41162-2 1-143).
T12 sequence: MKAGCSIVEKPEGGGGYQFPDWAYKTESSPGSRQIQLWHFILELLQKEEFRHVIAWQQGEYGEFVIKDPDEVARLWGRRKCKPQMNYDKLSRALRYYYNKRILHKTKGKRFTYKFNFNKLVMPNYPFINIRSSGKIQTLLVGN
The conditions noted are these: protein: recombinant; tags: N-terminal GST; dsDNA, one strand shown. Put shortly:
as §1

Test [18] addresses ETV6 (Homo sapiens, UniProt P41212 1-452). The note with it: protein: recombinant; tags: N-terminal GST; dsDNA, one strand shown. Put shortly:
as §1

Sequence of ETV5 (P41161 whole entry): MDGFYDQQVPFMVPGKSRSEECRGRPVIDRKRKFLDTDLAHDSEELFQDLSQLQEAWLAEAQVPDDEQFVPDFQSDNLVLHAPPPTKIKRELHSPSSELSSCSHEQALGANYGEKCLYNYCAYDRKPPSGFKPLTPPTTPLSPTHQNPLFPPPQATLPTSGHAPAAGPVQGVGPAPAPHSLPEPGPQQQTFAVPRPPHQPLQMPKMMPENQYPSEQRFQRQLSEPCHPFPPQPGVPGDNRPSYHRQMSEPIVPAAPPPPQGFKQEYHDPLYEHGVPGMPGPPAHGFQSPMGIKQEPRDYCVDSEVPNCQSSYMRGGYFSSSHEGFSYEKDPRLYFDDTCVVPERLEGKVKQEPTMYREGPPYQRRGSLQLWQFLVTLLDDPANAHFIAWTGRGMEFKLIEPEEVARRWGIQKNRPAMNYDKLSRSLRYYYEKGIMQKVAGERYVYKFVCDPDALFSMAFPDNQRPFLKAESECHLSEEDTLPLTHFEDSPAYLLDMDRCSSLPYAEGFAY
Sequence of ETV6 (P41212 whole entry): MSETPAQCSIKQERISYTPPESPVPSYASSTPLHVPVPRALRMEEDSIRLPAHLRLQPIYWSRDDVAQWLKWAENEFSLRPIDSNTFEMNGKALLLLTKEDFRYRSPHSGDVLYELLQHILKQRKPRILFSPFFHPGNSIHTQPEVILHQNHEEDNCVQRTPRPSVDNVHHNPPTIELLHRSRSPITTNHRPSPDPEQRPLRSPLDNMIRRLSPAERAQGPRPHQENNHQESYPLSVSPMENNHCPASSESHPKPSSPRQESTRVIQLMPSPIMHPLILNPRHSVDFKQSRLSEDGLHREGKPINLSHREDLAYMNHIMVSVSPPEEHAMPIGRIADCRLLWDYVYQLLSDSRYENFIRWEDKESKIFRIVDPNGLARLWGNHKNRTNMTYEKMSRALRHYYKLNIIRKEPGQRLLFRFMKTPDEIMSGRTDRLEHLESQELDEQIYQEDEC
Sequence of ETV1 (P50549 whole entry): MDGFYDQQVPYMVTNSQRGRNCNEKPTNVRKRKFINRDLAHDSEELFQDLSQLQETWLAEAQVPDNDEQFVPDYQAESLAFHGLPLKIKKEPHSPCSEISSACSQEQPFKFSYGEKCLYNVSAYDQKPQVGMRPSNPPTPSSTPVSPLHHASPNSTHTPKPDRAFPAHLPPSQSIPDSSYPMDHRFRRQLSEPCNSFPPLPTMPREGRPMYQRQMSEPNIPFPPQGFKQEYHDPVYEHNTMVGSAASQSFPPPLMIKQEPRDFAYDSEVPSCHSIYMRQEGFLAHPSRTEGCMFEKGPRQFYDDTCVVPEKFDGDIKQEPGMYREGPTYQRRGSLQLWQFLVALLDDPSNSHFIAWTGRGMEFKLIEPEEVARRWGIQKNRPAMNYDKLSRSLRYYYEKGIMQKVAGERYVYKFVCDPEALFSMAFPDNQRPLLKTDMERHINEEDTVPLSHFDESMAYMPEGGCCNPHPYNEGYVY

In the case of TCTTAA, the binding signal was 1.24 fold enrichment (6-mer frequency, TF over GST control) in [1]; 1.2 fold enrichment (6-mer frequency, TF over GST control) in test [2]; 1.88 fold enrichment (6-mer frequency, TF over GST control) in [3]; 1.2 fold enrichment (6-mer frequency, TF over GST control) in test [4]; 1.19 fold enrichment (6-mer frequency, TF over GST control) in test [5]; 1.18 fold enrichment (6-mer frequency, TF over GST control) in [6]. The binding signal in test [7] was 1.25 fold enrichment (6-mer frequency, TF over GST control); in test [8], 1.24 fold enrichment (6-mer frequency, TF over GST control); in test [9] it was 2.69 fold enrichment (6-mer frequency, TF over GST control); in test [10] it was 1.12 fold enrichment (6-mer frequency, TF over GST control); in [11], 1.19 fold enrichment (6-mer frequency, TF over GST control); in test [12], 1.37 fold enrichment (6-mer frequency, TF over GST control). Further, the binding signal in [13] was 1.22 fold enrichment (6-mer frequency, TF over GST control); in test [14], 1.28 fold enrichment (6-mer frequency, TF over GST control); in test [15], 1.27 fold enrichment (6-mer frequency, TF over GST control); in test [16] it was 1.2 fold enrichment (6-mer frequency, TF over GST control); in [17], 1.23 fold enrichment (6-mer frequency, TF over GST control); in test [18], 1.26 fold enrichment (6-mer frequency, TF over GST control).

(Values after publication PMC7862700, “An all-to-all approach to the identification of sequence-specific readers for epigenetic DNA modifications on cytosine”.)
